Data published in PubChem BioAssay (NCI).
Compounds without any hit were thinned out: in the full panel of roughly 79,000, 15% have a hit. Cut-off read from the data, not from the text of the source: active = growth inhibition above about 70%; inactive = the rest.

Experiments:
[1] = NCI Yeast Anticancer Drug Screen. Data for the rad50 strain (AID 155);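 note: 0% = growth of vehicle-only cultures of the same strain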; conditions: S. cerevisiae rad50 strain growth inhibition; at 50.0 µM; stronger effect = higher value
Outline: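 Readout: growth inhibition relative to vehicle-treated cultures. Compound exposure was carried out in a genetically defined yeast strain deficient in DNA damage repair.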

[2] = NCI Yeast Anticancer Drug Screen. Data for the mec2-1 strain (AID 157); conditions: S. cerevisiae mec2-1 strain, at 50.0 µM, stronger effect = higher value
Outline: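 Compounds were applied to mec2-1 yeast cells. Their growth was then compared with that of vehicle-treated cultures to give growth inhibition.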

[3] = NCI Yeast Anticancer Drug Screen. Data for the sgs1 mgt1 strain (AID 161);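 note: 0% = growth of cultures given vehicle only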; conditions: S. cerevisiae sgs1 mgt1 strain, at 50.0 µM, stronger effect = higher value
Outline: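 Yeast cells carrying a defined DNA-repair defect were exposed to test compounds. Growth inhibition was measured relative to vehicle-treated controls.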

[4] = NCI Yeast Anticancer Drug Screen. Data for the cln2 rad14 strain (AID 165);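 note: 0% = growth equal to vehicle treated cultures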; conditions: S. cerevisiae cln2 rad14 strain, at 50.0 µM, stronger effect = higher value
Outline: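 Strain: cln2 rad14 yeast, altered in cell cycle control and DNA damage repair. Read-out: growth inhibition vs vehicle.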

[5] = NCI Yeast Anticancer Drug Screen. Data for the bub3 strain (AID 167); conditions: S. cerevisiae bub3 mutant strain, at 50.0 µM, stronger effect = higher value
Outline: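 Readout: yeast growth inhibition, expressed relative to vehicle-only wells. The test organism is a mutant strain from a panel with lesions in DNA repair or checkpoint genes.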

[6] = NCI Yeast Anticancer Drug Screen. Data for the mlh1 rad18 strain (AID 175); conditions: S. cerevisiae mlh1 rad18 strain growth inhibition; at 50.0 µM; stronger effect = higher value
Outline: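 A repair-deficient yeast strain is exposed to test compound, and growth is scored relative to vehicle-treated controls.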

Measured: growth inhibition

O=c1[nH]c(=O)c2nc[nH]c(=O)c2[nH]1
inactive: [1] -8.55% | [2] -8.45% | [3] -4.2% | [4] -3.55% | [5] -11.6% | [6] -13.2%

COc1c(O)ccc(C(=O)O)c1N
inactive: [1] 13% | [2] 6.55% | [3] 14.1% | [4] 10.1% | [5] 8.95% | [6] -17.4%

Nc1nnc2nc(CC(=O)c3ccccc3[N+](=O)[O-])c(CC(=O)c3ccccc3[N+](=O)[O-])nn12
inactive: [1] 1% | [2] 6.05% | [3] 18.1% | [4] -13.3% | [5] -27.4% | [6] 8.8%

C=C(C)C(O)CC(C)C (stereo unspecified)
inactive: [1] -8.6% | [2] 13.9% | [3] -15.2% | [4] 7.65% | [5] 2.95% | [6] 0.2%

O=CC(O)CO (stereo unspecified)
inactive: [1] 10.4% | [2] 9.5% | [3] 11.9% | [4] 3.95% | [5] 8.65% | [6] -5.2%

O=P(O)(OCCOc1ccccc1)OCCOc1ccccc1
inactive: [1] 6.25% | [2] 10.5% | [3] 8.25% | [4] -24.6% | [5] -11.6% | [6] -12.8%

CC(=O)OC1C(=O)OC(=O)C1OC(C)=O (stereo unspecified)
inactive: [1] 9.6% | [2] 0.9% | [3] 8.1% | [4] 5.25% | [5] 6.05% | [6] -3.85%

CC(=O)Nc1ccc(C(=O)NN2C(=O)CSC2c2ccc([N+](=O)[O-])cc2)cc1 (stereo unspecified)
inactive: [1] -24.1% | [2] -39.8% | [3] -54.5% | [4] -6.3% | [5] -24.3% | [6] -53.2%

c1ccc(C2=NOC3C4CCC(C4)C23)cc1 (stereo unspecified)
inactive: [1] -37.6% | [2] -20.4% | [3] -28.4% | [4] -21% | [5] -8.85% | [6] -20.1%

CCOP(=O)(OCC)C1C(C)N1C(=O)Nc1ccccc1 (stereo unspecified)
inactive: [1] 1.4% | [2] -4.15% | [3] -8.1% | [4] 5% | [5] -11.7% | [6] -17.4%

CCc1cc(O)cc(C)c1Cl
inactive: [1] 55.1% | [2] 29.6% | [3] 46.1% | [4] 46.4% | [5] 44.3% | [6] 26.1%

COc1ccc(CCN=C2OCc3ccccc32)cc1OC
inactive: [1] 36.1% | [2] -49.6% | [3] -42.6% | [4] -18.6% | [5] -21.5% | [6] -50.7%

O=C[C@@H](CO)O[C@H](C=O)c1c[nH]c(=O)[nH]c1=O
inactive: [1] -24.1% | [2] -13.2% | [3] -23.9% | [4] -10.5% | [5] -36.5% | [6] -54.5%

Cc1cc(C)c2nc3c(c(C(O)C4CCCCN4)c2c1)CC/C3=C\c1ccc(Cl)cc1 (stereo unspecified)
inactive: [1] -28.8% | [2] -22.4% | [3] 16.9% | [4] -7.75% | [5] -23.9% | [6] -4.75%

O=C(O)c1ccc(NS(=O)(=O)Cc2ccccc2)cc1
inactive: [1] -14.3% | [2] -24.1% | [3] -41.5% | [4] -22.4% | [5] -36.5% | [6] -6.3%

N#CCc1nc(-c2ccccc2)n[nH]1
inactive: [1] 11.2% | [2] 4.55% | [3] 13.1% | [4] 5.6% | [5] 4.5% | [6] 11.7%

O=C(c1ccc(Cl)c(Cl)c1)C(CS(=O)(=O)O)CS(=O)(=O)O (tested in a mixture with another compound)
inactive: [1] -1.55% | [2] 0.4% | [3] -0.8% | [4] -4.45% | [5] -4.8% | [6] 12.3%

COc1cccc(-c2cc(=O)c3cccnc3[nH]2)c1
inactive: [1] -49.4% | [2] 3.25% | [3] 28.8% | [4] 7.45% | [5] 26.6% | [6] 13.9%

CC1CC(c2ccccc2)S(=O)(=O)O1 (stereo unspecified)
inactive: [1] -5.9% | [2] -4.3% | [3] -3.7% | [4] -12.2% | [5] 35% | [6] -9.95%

N#Cc1ccc(/C=C\c2ccc(C#N)cc2)cc1
inactive: [1] -8.2% | [2] 5.05% | [3] 4.45% | [4] 6.05% | [5] 1.2% | [6] -11.1%

CC(C)NP(=O)(OC1CC(C)(C)N(O)C(C)(C)C1)OC1CC(C)(C)N(O)C(C)(C)C1
inactive: [1] 26.1% | [2] 18.6% | [3] 13.4% | [4] -16.3% | [5] 2% | [6] 5.65%

c1ccc(O[Si](Oc2ccccc2)(Oc2ccccc2)Oc2ccccc2)cc1
inactive: [1] 5.65% | [2] -18.7% | [3] 5.5% | [4] 5.1% | [5] -7.3% | [6] 6.05%

COc1ccc2ncc(COC(=O)Nc3ccccc3)c(COC(=O)Nc3ccccc3)c2c1
inactive: [1] 22% | [2] -6.2% | [3] 11.8% | [4] 5.65% | [5] -7.4% | [6] 6.1%

CCCCCC(Nc1nncs1)Nc1nncs1
inactive: [1] -4.2% | [2] -20.5% | [3] 14.9% | [4] 6.1% | [5] 8.4% | [6] 12.6%

CCCCCCCCCCCCC(CC)(C(=O)OCC)C(=O)OCC
inactive: [1] -1.6% | [2] -0.6% | [3] 13% | [4] -59.5% | [5] 1.15% | [6] -2%

O=[N+]([O-])c1ccc(OCCSc2ccccc2)cc1
inactive: [1] 9% | [2] 33% | [3] 55% | [4] 12.6% | [5] 60.2% | [6] 12.8%

CCCSc1nc2c(c(=O)n(C)c(=O)n2C)n1C
inactive: [1] 7.85% | [2] 15.2% | [3] 10.2% | [4] -9.3% | [5] 9.15% | [6] 6.5%

CC(C)=CCNC(N)=O
inactive: [1] 4.95% | [2] -3.8% | [3] -10.5% | [4] 11% | [5] 7.4% | [6] 2.15%

NC(N)=NCCCc1ccccc1
inactive: [1] 7.05% | [2] 7.25% | [3] 0.8% | [4] 1.85% | [5] 4% | [6] -3.55%

O=C(/C=C(\N=P(c1ccccc1)(c1ccccc1)c1ccccc1)C(F)(F)C(F)(F)C(F)(F)C(F)(F)C(F)(F)C(F)(F)C(F)(F)F)c1ccccc1
inactive: [1] -16.1% | [2] -13.2% | [3] -17.3% | [4] 0.65% | [5] 14.2% | [6] -3%

Cc1cc(NCCN(C(C)C)C(C)C)nc(Nc2nc3ccc(Cl)cc3[nH]2)n1
inactive: [1] -13% | [2] -16.5% | [3] -10.2% | [4] -45.2% | [5] 1.95% | [6] -44.5%

CCOC(=O)C(=O)C(C(=O)OCC)C(C)C(=O)OCC (stereo unspecified)
inactive: [1] 1.9% | [2] -8.3% | [3] 8.2% | [4] -41.1% | [5] 6.65% | [6] -11.2%

CC1(CO)COC(=O)C(C)(C2(C)NC(C)(CO)COC2=O)N1 (stereo unspecified)
inactive: [1] 3.6% | [2] -17.6% | [3] -17.6% | [4] 13.1% | [5] -24.2% | [6] 4.05%

COC(=O)C(CC(=O)c1ccc2ccccc2c1)OC (stereo unspecified)
inactive: [1] -1.85% | [2] -9.1% | [3] 7.2% | [4] -76.7% | [5] 6.35% | [6] -9.55%

Cc1ccc(N=C2OC(=O)c3ccccc32)cc1
inactive: [1] -3.8% | [2] -4% | [3] 0.1% | [4] -39.5% | [5] 9.9% | [6] 32.7%

CC(=O)NNc1nc(C)c(C(=O)NNC(=O)C(=O)Nc2c(Cl)cc([N+](=O)[O-])cc2Cl)s1
inactive: [1] 41.2% | [2] 22.9% | [3] 45.7% | [4] 29% | [5] 42.7% | [6] 18.9%

O=c1c2cnc3cc(Cl)ccc3c2[nH]n1-c1ccc(Cl)cc1
inactive: [1] -1.3% | [2] 0.45% | [3] 1.85% | [4] -2.55% | [5] 2.75% | [6] 2.9%

CCC1(C#N)N=C(c2ccccc2)c2ccccc2N1C(=O)OC (stereo unspecified)
inactive: [1] 5.7% | [2] -1.9% | [3] 17.8% | [4] -28.9% | [5] -35.5% | [6] 18.1%

CN1C(=O)C=C(C=Nc2ccc(-c3ccccc3)cc2)C2CCCCC21 (stereo unspecified)
inactive: [1] 0.85% | [2] -8.75% | [3] -8.05% | [4] 6.55% | [5] 11.5% | [6] 6.75%

NC(=O)[C@H]1CC2CCC1C2 (stereo partly specified)
inactive: [1] 6.75% | [2] -1.75% | [3] 3.4% | [4] 5% | [5] 11.3% | [6] 6%

Cc1ccc(N=C2SC(=NN(C)C)SC2=Nc2ccc(C)cc2)cc1
inactive: [1] 18.9% | [2] -14.1% | [3] 8.35% | [4] -20.3% | [5] -5.25% | [6] -11.6%
